Measurements from PubChem BioAssay (NCATS).
Inconclusive results are not listed. A call without a number means that no potency is given here. Values without a mark were called inactive. Calls of active or inactive are those of the source. Calls come from the whole dose curve; as a rule, active = well fitted curve in the direction sought with a large enough effect; inconclusive = small, poorly fitted or top-dose-only effect, or another doubt; inactive = no such curve, though single readings can be large; an effect the other way counts as inactive or inconclusive. Peptide text beside a SMILES is read from it. * marks the point of attachment. Hexanoyl = CCCCCC(=O)*

Experiments:
[1] = target: Cellular tumor antigen p53 (Homo sapiens) (UniProt P04637); test: Primary qHTS for small molecule compounds that upregulate eGFP-tagged delta133p53alpha (in N-terminal) cells. (AID 2060322); conditions: NCI-H358 eGFP-delta133p53alpha fluorescence, 24 h; activation: hits give high values; note: nearly all actives have a fitted effect of over 75% in size; note: potency is the fitted concentration of half-maximal effect; for activation: series mostly up to about 56 µM
Outline: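 NCI-H358 cells pre-induced 24 h with 10 ng/ml doxycycline to express N-terminal eGFP-delta133p53alpha, then dosed 24 h at 37C without doxycycline; fixed, Hoechst-stained, GFP intensity by laser scanning cytometry, normalized to DMSO (0%) and 57.5 uM 5-azacytidine (100%).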

[2] = target: Aldehyde dehydrogenase, mitochondrial (Homo sapiens) (UniProt P05091); test: qHTS for Inhibitors of the Aldehyde Dehydrogenase Family (ALDH2) Primary screen (AID 2061308); note: nearly all actives have a fitted effect of over 55% in size
[3] = target: Retinaldehyde dehydrogenase 3 (Homo sapiens) (UniProt P47895); test: qHTS for Inhibitors of the Aldehyde Dehydrogenase Family (ALDH1A3) Primary screen (AID 2061315)

Cellular tumor antigen p53 (Homo sapiens), sequence (P04637 whole entry, looked up): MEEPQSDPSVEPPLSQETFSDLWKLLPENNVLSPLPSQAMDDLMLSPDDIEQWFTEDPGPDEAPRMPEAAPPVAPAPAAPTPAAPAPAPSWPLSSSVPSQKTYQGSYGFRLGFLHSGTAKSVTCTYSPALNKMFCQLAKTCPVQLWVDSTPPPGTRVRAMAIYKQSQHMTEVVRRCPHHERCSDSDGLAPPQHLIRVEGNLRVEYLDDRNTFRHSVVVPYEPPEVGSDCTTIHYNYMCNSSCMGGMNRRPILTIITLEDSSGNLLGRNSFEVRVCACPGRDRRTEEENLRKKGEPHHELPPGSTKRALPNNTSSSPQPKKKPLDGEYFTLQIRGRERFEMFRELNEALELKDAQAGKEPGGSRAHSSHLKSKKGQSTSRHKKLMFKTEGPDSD

Structure (SMILES)	activation [1] [%]	Potency [2]	Potency [3]	Potency [1]
[N-]=[N+]=N[C@]1(CO)O[C@@H](n2ccc(=O)[nH]c2=O)[C@@H](O)[C@@H]1O	7	inactive	inactive	
NC1Nc2ccccc2C1(N)CC1NC(=O)C(Cc2ccccc2)NC(=O)C(Cc2ccccc2)NC1=O (centres undefined)	-3.05	inactive	inactive	
CC1(C)CCC2(C(=O)OC3OC(CO)C(O)C(O)C3O)CCC3(C)C(=CCC4C5(C)CCC(OC6OC(C(=O)O)C(OC7OC(CO)C(O)C(O)C7O)C(OC7OC(CO)C(O)C(O)C7O)C6O)C(C)(C)C5CCC43C)C2C1 (centres undefined)	-5.34	inactive	inactive	
CCCCCC(=O)N1CCC[C@H]1C(=O)N[C@@H](Cc1ccc(O)cc1)C(=O)OC (Hexanoyl-Pro-Tyr-OMe)	-3.57	inactive	inactive	
CC12CCC3c4ccc(O)cc4CCC3C1CCC2OC1OC(C(=O)O)C(O)C(O)C1O (centres undefined)	-11.7	inactive	inactive	
CC(=O)OC1CCC2(C)C(CCC3(C)C2CC=C2C4CC(C)(C)CCC4(C)CCC23C)C1(C)C(=O)O (centres undefined)	27.7	inactive	inactive	
COC(=O)c1ccccc1O[C@@H]1O[C@H](CO)[C@@H](O)[C@H](O)[C@H]1O[C@@H]1O[C@@H](C)[C@H](O)[C@@H](O)[C@H]1O	-10.7	inactive	inactive	
COc1cccc(C)c1C(=O)O[C@@H]1C[C@H](O[C@H]2[C@H](O)C[C@H](O[C@@H]3CCC[C@H]4[C@H]3C=C[C@@H]3CCCC/C=C/[C@H]5C=C(C(=O)O)[C@@H](C)C[C@@]56OC(=O)C(=C6O)OC(=O)[C@@]34C)O[C@@H]2C)O[C@H](C)[C@H]1O	-5.34	inactive	inactive	
CC1CCCC[C@H]2C(=O)C=C[C@H](O)[C@@H]2CC(=O)O1 (some centres undefined)		inactive	inactive	23.9 µM (active)
C=C1C(=O)O[C@H]2[C@H]1[C@@H](OC(=O)/C(C)=C\C)C[C@]1(C)O[C@@H]1[C@H]1O[C@H]1C(=C)[C@H]2O	-10.7	inactive	inactive	
O=C(C1=CCN2c3c(cccc31)OC[C@H]2CN1CCOCC1)c1cccc2ccccc12	27.7	inactive	inactive	
O=C1CC[C@H](C(=O)N2CCCCC2)N1	-6.33	inactive	inactive	
N[C@H]1C[C@H]1c1ccc(-c2cccc(O)c2)cc1	1.67	inactive	inactive	
COC(=O)[C@H](O)[C@H]1C(C)(C)[C@H](OC(=O)C(C)C)[C@@]2(O)C(=O)[C@]1(C)C1CC[C@]3(C)C(CC(=O)O[C@H]3c3ccoc3)[C@]13O[C@@H]32 (some centres undefined)	6.11	inactive	inactive	
COc1cc2occc2c(O[C@@H]2O[C@H](CO)[C@@H](O)[C@H](O)[C@H]2O)c1CCC(=O)O	9.16	inactive	inactive	
CC1CCC2(C=O)C(CO)=CCCC2C1(C)CC(=O)O (centres undefined)	-0.763	inactive	inactive	
CC[C@H]1OC(=O)[C@H](C)[C@@H](O[C@H]2C[C@@](C)(OC)[C@@H](O)[C@H](C)O2)[C@H](C)[C@@H](O[C@H]2O[C@H](C)C[C@H](N(C)C)[C@H]2O)[C@](C)(O)C[C@@H](C)C(=O)[C@H](C)[C@@H](O)[C@]1(C)O	9.67	inactive	inactive	
O=c1ccn(C2OC(CO)C(O)C2O)c(=O)[nH]1 (centres undefined)	17.6	inactive	inactive	
Cc1cnc(NC(=O)Nc2cc(Br)c(C)cc2OCC2CNCCO2)cn1 (centres undefined)	11.6	inactive	inactive	
COc1cc(O)c2c(c1)C1=C[C@H](O)[C@@H](O)C[C@]1(C)OC2=O	1.53	inactive	inactive	
C/C=C(\C)C(=O)OC[C@H]1O[C@H](O[C@H]2O[C@H](CO)[C@@H](O)[C@H](O)[C@H]2O[C@@H]2O[C@H](CO)[C@@H](O)[C@H](O)[C@H]2O)[C@H](O[C@@H]2O[C@H](CO)[C@@H](O)[C@H](O)[C@H]2O)[C@@H](O)[C@@H]1O	-3.82	inactive	inactive	
CC(=O)c1cc(C(=O)N[C@@H](C)Cn2ccc(-c3ccc(C#N)c(Cl)c3)n2)[nH]n1	18.3	inactive	inactive	
COC(=O)CC[C@@H](C)[C@H]1CC[C@H]2[C@@H]3CC(=O)[C@H]4C[C@H](OC(C)=O)CC[C@]4(C)[C@H]3CC[C@]12C	-4.33	inactive	inactive	
